Shown are actives, neighbours in structure and some others; about 15% of the full set was active somewhere.
ELG1 DNA repair = qHTS screen for small molecules that inhibit ELG1-dependent DNA repair in human embryonic kidney (HEK293T) cells expressing luciferase-tagged ELG1. HEK293T ELG1-luciferase reporter, luminescence, 16 h; DNA damage induced by 5-fluorouridine. Potency, µM (top dose mostly 46.1 µM), without a hit: top-dose activity change, negative = inhibition, actives largely listed as inhibitors. hit rate 2.3% among 330,000; further: nearly all actives have a fitted effect of over 55% in size
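DMSO vehicle served as the neutral condition. Each well held 2,000 cells given 5-fluorouridine plus compound; after 16 hr at 37 °C/5% CO2, ONE-Glo was added and luciferase measured 30 min later.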
DT40 TDP1 CPT = qHTS for Inhibitors of human tyrosyl-DNA phosphodiesterase 1 (TDP1): qHTS in cells in presence of CPT | hit rate 12% among 420,000 | Potency, µM (doses to about 46.2 µM), inactives show at the top dose activity change, negative = growth inhibition, most hits filed as inhibitors | chicken DT40 Tdp1-/-;hTDP1 cells + 20 nM CPT, ATP luminescence, 48 h; further: nearly all actives have a fitted effect of over 55% in size
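Chicken DT40 Tdp1-/- cells complemented with human TDP1, 400 cells/well, exposed to compounds plus 20 nM camptothecin for at least 48 h at 37 C; viability read as ATP content by CellTiter-Glo luminescence.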
DT40 TDP1 no CPT = qHTS for Inhibitors of human tyrosyl-DNA phosphodiesterase 1 (TDP1): qHTS in cells in absence of CPT | DT40 Tdp1-/- hTDP1 cells, no CPT, ATP luminescence, 48 h | Potency, µM (titrated, usually from 46.2 µM), inactives show at the top dose activity change, negative = growth inhibition, most hits filed as inhibitors | hit rate 15% among 420,000 | AID 686978, 2013; further: nearly all actives have a fitted effect of over 55% in size
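Readout: luminescence from CellTiter-Glo after 30 min in the dark at RT. Cells: DT40 Tdp1-/- with stable hTDP1, 400/well. Exposure: compounds alone, ≥48 hr, 37 °C.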
12-LOX inh = Primary qHTS assay for inhibitors of human arachidonate 12S-lipoxygenase (ALOX12): Round 2; Potency, µM (highest dose often 108 µM), without a hit: at the top dose activity change, negative = inhibition, actives largely listed as inhibitors; purified 12hLO, xylenol orange hydroperoxide absorbance; hit rate 1.1% among 580,000
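Hydroperoxide product was detected by ferrous iron/xylenol orange as the 573 to 405 nm absorbance ratio. Arachidonic acid at 40 uM (final) was turned over for 30 min at room temperature by 150 nM human 12hLO, pH 7.0 Hepes buffer, after 15 min compound preincubation.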
VP16 counter = VP16 counterscreen qHTS for inhibitors of ROR gamma transcriptional activity; hit rate 3.5% among 310,000; Potency, µM (titrated, usually from 53.6 µM), for inactives: at the top dose activity, negative = inhibition, most hits filed as inhibitors; AID 2546, 2010; Drosophila S2 Gal4-VP16 UAS-luciferase, luminescence, 20 h;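 further: Gal4-VP16 expression switched on by copper sulfate through the metallothionein promoter; nearly all actives have a fitted effect of over 50% in size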
RORgamma inh = qHTS for inhibitors of ROR gamma transcriptional activity | Nuclear receptor ROR-gamma (Mus musculus), P51450 | Drosophila S2 Gal4-RORgamma UAS-luciferase reporter, 20 h | Potency, µM (series often up to 53.6 µM), for inactives: at the top dose activity change, negative = inhibition, most hits filed as inhibitors | hit rate 5.4% among 310,000 | AID 2551, 2010; further: nearly all actives have a fitted effect of over 60% in size
Target sequence (P51450 whole entry, looked up, the tested form may be a part): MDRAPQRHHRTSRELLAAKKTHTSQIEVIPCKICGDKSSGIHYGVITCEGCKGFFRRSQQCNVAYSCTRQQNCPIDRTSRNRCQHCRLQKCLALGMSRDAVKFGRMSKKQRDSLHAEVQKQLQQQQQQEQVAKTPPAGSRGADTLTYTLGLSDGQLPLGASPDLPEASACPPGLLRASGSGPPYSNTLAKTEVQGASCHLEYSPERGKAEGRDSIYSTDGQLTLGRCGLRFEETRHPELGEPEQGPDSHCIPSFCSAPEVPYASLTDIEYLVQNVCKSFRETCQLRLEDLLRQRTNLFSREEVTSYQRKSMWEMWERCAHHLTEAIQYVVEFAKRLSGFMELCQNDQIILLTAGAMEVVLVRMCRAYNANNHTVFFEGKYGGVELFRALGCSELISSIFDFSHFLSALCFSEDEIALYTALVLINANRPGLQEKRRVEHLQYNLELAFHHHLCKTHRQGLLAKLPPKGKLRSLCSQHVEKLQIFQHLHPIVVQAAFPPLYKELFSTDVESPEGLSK
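Drosophila S2 cells stably expressing Gal4-DBD/mouse RORγ fusion under metallothionein promoter plus UAS-luciferase; compound 1 h, then 700 uM CuSO4 induction for 20 h at ambient temperature; inhibition read as reduced luminescence.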
The depositor's hits bear a star; u = inconclusive; x = no result shown; [ ] = dose if it differs, or a comment. The call rests on the fitted dose curve; in most records, active means well fitted curve in the direction sought with a large enough effect; inconclusive means small, poorly fitted or top-dose-only effect, or another doubt; inactive means no such curve, though single readings can be large; an effect the other way counts as inactive or inconclusive. On the % scale 0 is the no-effect control and ±100 the full control effect; potency means the concentration at half of the fitted maximal effect.

SMILES	ELG1 DNA repair	DT40 TDP1 CPT	DT40 TDP1 no CPT	12-LOX inh	VP16 counter	RORgamma inh
Cc1ccc(NC(=O)CSc2nnc(COc3ccc(C#N)cc3)n2-c2ccccc2)cc1C	23.1µM*	u	u	-1.1%	1.8%	36.1%
COc1ccc(/C=C2\SC(=S)N(CCCC(=O)N3CCN(C)CC3)C2=O)cc1OC	x	-24.6%	-9.5%	-16.8%	x	x
COc1ccc(C(O)(C(C)C)C(CN2CCOCC2)c2ccc(Cl)cc2)cc1 (configuration not stated)	-28.4%	u	18.4µM*	-7.8%	-4.9%	-3.1%
O=C(Nc1cccc2ccccc12)c1ccc([N+](=O)[O-])cc1	-12.4%	-6.6%	u	-3.2%	-4.1%	7.9%
COc1ccccc1Nc1nc(N)nc(CSC(=S)N2CCCCC2)n1	u	8.2µM*	13µM*	-10.2%	-19.8%	-43.5%
CCC(C)[C@H](NC(=O)Nc1ccc2oc(-c3cccnc3)nc2c1)C(=O)OC (some centres not stated)	x	x	x	-23.6%	x	x
COc1ccc(C(O)(C(C)C)C(CN2CCOCC2)c2ccccc2)cc1 (configuration not stated)	u	u	u	-3.4%	-4.3%	4.7%
CCOC(=O)N1CCN(c2c(NCc3ccc(Cl)cc3)c(=O)c2=O)CC1	15.7%	4.11µM*	5.8µM*	29.0%[57.4 µM]	-7.5%	-12.7%
Cn1c(=O)c2cc(NC(=O)OCCF)ccc2n1Cc1cccc(C(F)(F)F)c1	x	23.1µM*	23.1µM*	-1.6%	x	x
Cc1cccc(-n2nc(-c3c(C)nc4scc(CC(=O)N5CCOCC5)n4c3=O)cc2C)c1	x	x	x	-6.9%	x	x
CCCC[C@H](CC(=O)c1ccccc1)[C@@H](OC(C)=O)C(=O)Oc1c(C(C)C)cccc1C(C)C	-13.8%	13µM*	u	u	x	x
Cc1cccc(C)c1OCC(=O)NCc1nncn1C	x	x	x	-20.8%	x	x
CN(CC(=O)Nc1cccc(F)c1)C(=O)c1cc(-c2ccccc2)nc2ccccc12	u	u	u	-29.8%	x	x
CN1CCc2c([nH]c3ccccc23)C12CCN(C(=O)c1ccc3ncccc3c1)CC2	x	x	x	-2.0%	x	x
CCOc1ccc(S(=O)(=O)N(CC(=O)NC2CCCCC2C)Cc2ccco2)cc1 (configuration not stated)	u	14.6µM*	25.9µM*	-12.3%	u	u
COc1ccc(CN2CCC3(Cc4ccccc4CNC3=O)C2)cn1 (configuration not stated)	x	x	x	9.6%[6.33 µM]	x	x
Cc1[nH]ncc1CNC(=O)C1CCN(C(=O)c2ncn3c2COC(c2ccc(F)cc2)C3)CC1 (configuration not stated)	x	x	x	21.7%	x	x
O=C(NCC1Cn2cccc2C(=O)N1Cc1ccccc1)C1CCCC1 (configuration not stated)	x	x	x	-1.0%	x	x
CC1CCN(C(=O)Cn2cc(SCC(=O)Nc3ccccc3C(F)(F)F)c3ccccc32)CC1	x	u	20.6µM*	-0.9%	x	x
NC(COCc1ccccc1)c1csc(Nc2ccc(C(=O)c3ccccc3)cc2)n1 (configuration not stated)	x	14.6µM*	u	-26.2%	x	x
CCCCC(O)(c1ccccc1)C(CN1CCOCC1)c1ccccc1 (configuration not stated)	-15.3%	23.1µM*	u	u	-6.2%	2.4%
Oc1ccccc1C1C=C(c2ccc3c(c2)OCO3)NC(c2ccc(Br)cc2)N1 (configuration not stated)	x	11.2µM*	11.2µM*	x	x	x
Cc1cccc(-c2nnc3sc(-c4ccccc4C)nn23)c1	u	u	14.6µM*	12.0%	1.8%	u
Cc1ccccc1CS(=O)(=O)CCC(=O)NCCCN1CCN(c2ccccc2F)CC1	-10.6%	u	u	229.5%	0.2%	-0.3%
O=C(O)CCCC(=O)Nc1nc(-c2ccc(F)cc2)cs1	2.5%	-3.1%	-9.0%	-5.8%	x	-9.0%[0.365 µM]
SMILES	ELG1 DNA repair	DT40 TDP1 CPT	DT40 TDP1 no CPT	12-LOX inh	VP16 counter	RORgamma inh
COc1ccc2c(OC)cc(=O)n(C)c2c1	u	2.7%	-9.4%	-1.6%	-18.7%	-13.4%
CC1=N/C(=C\c2ccc([N+](=O)[O-])cc2)C(=O)N1c1ccc(Br)c(C)c1	-2.6%	11.6µM*	5.8µM*	-7.8%	-2.5%	36.6%
S=c1[nH]nc(-c2ccncc2)n1CC1CCCO1 (configuration not stated)	-23.3%	-7.4%	-11.5%	u	-5.2%	-60.6%
CCCCc1c(-c2ccccc2OC)ncn1CCc1cccc(OC)c1	x	14.6µM*	18.4µM*	u	x	x
O=C(Nc1ccc(NS(=O)(=O)c2ccccc2)cc1)c1ccc(Cl)cc1	16.2%	-20.9%	-11.8%	-27.5%	-16.6%	8.8%
CN(C(=S)Nc1ccc(F)cc1)C(c1ccccc1)c1ccccc1	u	u	u	u	u	11.2µM*
O=C(NC1CCCCCC1)c1[nH]c2ccccc2c1Cl	x	x	x	42.4%	x	x
C/C(=N\NC1=NCCN1)c1ccc(N)c([N+](=O)[O-])c1	u	-26.8%	u	-2.3%	u	u
CCn1c(-c2ccco2)n[nH]c1=S	0.0%	-15.6%	-7.3%	u	u	15.8µM*
Cc1ccc2c(c1)C(c1ccc([N+](=O)[O-])cc1)=NNC(c1ccc(Br)cc1)=N2	u	-22.2%	u	-24.9%	-3.0%	-17.1%
O=C(Cc1ccccc1)N/N=C/c1ccccc1F	u	x	x	x	20.3%	1.8%
COc1ccc(S(=O)(=O)N2CCOC23CCN(S(=O)(=O)c2cc(C)ccc2C)CC3)cc1	5.4%	20.6µM*	u	-12.5%	x	x
Fc1cccc(/C=N/Nc2ccc3ccccc3n2)c1	u	u	u	2.1%	u	7.08µM*
Cc1ccccc1-c1nc2cc(NC(=O)c3cccs3)ccc2o1	x	x	x	14.7%	x	x
O=C(CSCC(=O)c1ccc([N+](=O)[O-])cc1)c1ccc([N+](=O)[O-])cc1	x	20.6µM*	u	x	x	x
